# Test results published in ChEMBL document CHEMBL1157539, “Thousands of chemical starting points for antimalarial lead identification” (Nature, 2010).
# Tested on: Plasmodium falciparum
# Assay: GSK_TCMDC: Inhibition of Plasmodium falciparum 3D7 in whole red blood cells, using parasite LDH activity as an index of growth. Test compounds present at 2uM
# Assay type: functional
row,Structure (SMILES),Inhibition [%]
1,CCN(CCN(C)C)Cc1ccc(-c2ccc(NS(=O)(=O)c3cccc(Cl)c3)cc2)cc1.O=C(O)C(F)(F)F,97
2,CCc1ccc(NC(=O)c2ccc(CN3CCCN(Cc4cccc(Cl)c4)CC3)cc2)cc1.O=C(O)C(F)(F)F,84
3,C=CC[C@H](C[C@H](O)[C@H](Cc1ccccc1)NC(=O)c1ccc(-n2cccn2)cc1)C(=O)NC1CCCCC1,96
4,COc1ccc2ncc(F)c([C@@H](O)CN3CCC(NCc4ccc5c(c4)NCCS5)CC3)c2n1.Cl,99
5,Fc1ccc(Nc2ccnc3cc(-c4ccc(CNCCN5CCOCC5)o4)ccc23)c(Cl)c1,100
6,Cc1nc(N)nc(N)c1C#CC1CCCC1,96
7,COc1cccc2c(NCCNc3ccnc4c(OC)cccc34)ccnc12.Cl,93
8,Cc1sc2nc(CSc3ccccc3)nc(N3CCN(CC(=O)NC4CC4)CC3)c2c1C,96
9,CS(=O)(=O)O.c1ccc2c(CNCCCCCCNCc3c(OCC4CC4)ccc4ccccc34)c(OCC3CC3)ccc2c1,93
10,COc1ccccc1-c1cccc(CNC2CCN(CC3Cn4c(=O)ccc5ccc(F)c3c54)CC2)c1.O=C(O)C(F)(F)F (stereo unspecified),91
11,Cc1ccc(C)c(Cn2ccc3nc(N)nc(N)c32)c1,97
12,COc1cc(C(=O)NC2CCN(Cc3ccccc3)CC2)ccc1-c1cc2cc(Cl)c(Cl)cc2[nH]1.O=C(O)C(F)(F)F,100
13,CS(=O)(=O)Nc1cccc(-c2cnc3[nH]cc(-c4ccc(CN)cc4)c3c2)c1,98
14,Cc1cc(NC(=O)c2cccs2)ccc1OC1CCN(Cc2ccc(F)cc2)C1.O=C(O)C(F)(F)F (stereo unspecified),95
15,Br.CC(=O)CSC(C=Cc1ccc(N(C)C)cc1)=Nc1ccccc1,81
16,O=C(O)C(F)(F)F.c1ccc(CNCCn2c(-c3ccc4c(c3)CCO4)nc3c(N4CCCC4)cccc32)cc1,82
17,O=C(N[C@@H](Cc1ccccc1)C(=O)NCCN1CCOCC1)c1ccc(O)c(-c2ccc(Cl)c(Cl)c2)c1,97
18,CCCSc1nc2c(c(=O)n1Cc1ccco1)C1(CCCCC1)Cc1ccccc1-2,100

row,Structure (SMILES),Inhibition [%]
1,CCn1c(SCc2ccc(F)cc2)nc2sc3c(c2c1=O)CCN(C)C3,95
2,Cc1ccc(C(=O)Nc2ccc(OC3CCN(CCC(C)C)C3)c(Cl)c2)cc1.O=C(O)C(F)(F)F (stereo unspecified),83
3,CO/N=C(\C)c1ccc2c(c1)CCN(CCC1CCC(NC(=O)/C=C/c3ccc(F)cc3)CC1)CC2.Cl (stereo unspecified),95
4,Cc1ccccc1C1CCN(C2CCC(NC(=O)/C=C/c3ccc(C(F)(F)F)cc3)CC2)CC1 (stereo unspecified),95
5,CC(=O)c1ccc(NC(=O)CSc2nc(-c3ccccc3Cl)ns2)cc1,89
6,CN(C)CCN(C)Cc1ccc(-c2cccc(NC(=O)c3cccc(C#N)c3)c2)cc1.O=C(O)C(F)(F)F,94
7,COc1c(CN2CCOCC2)cccc1-c1cc2c(-c3ccc(C(=O)O)c(C(C)C)c3)ccnc2[nH]1.O=C(O)C(F)(F)F,98
8,O=C(NC1CC1)c1cnc(N2CCC(Cc3ccccc3)CC2)c(Cl)c1.O=C(O)C(F)(F)F,96
9,CN(C)CCNc1nccc(N2CCc3ncnc(Nc4ccc(OCc5cccc(F)c5)c(Cl)c4)c3C2)n1,100
10,Cc1nc(-c2cccc(C(=O)NC3CCC(CCN4CCc5ccc(-c6cccnc6)cc5CC4)CC3)c2)no1.Cl (stereo unspecified),98
11,COc1ccc2ncc(F)c(CCN3C4CCC3CC(NCc3cc5c(cn3)OCS5)C4)c2n1.Cl (stereo unspecified),95
12,NCc1cccc(-c2ccccc2CNC2CCN(Cc3ccccc3)CC2)c1.O=C(O)C(F)(F)F,94
13,Cc1ccc(CNC(=O)[C@H](CC(C)C)Nc2cc(C)nc(Nc3ccccc3)n2)cc1.O=C(O)C(F)(F)F,97
14,COc1cccc2c(NN=Cc3ccccc3Cl)cc(C)nc12,100
15,Cc1noc(C)c1-c1cccc(CNCc2ccc(-c3cccc(-c4nc5cc(C(F)(F)F)ccc5[nH]4)c3)cc2)c1.O=C(O)C(F)(F)F,100
16,CCOc1ccc(C(=O)Nc2cc3c(c(C(F)(F)F)c2)CCNC3)cc1Cl.Cl,91
17,CCCOc1cc(OCCC)cc(-c2ccc(C(=O)Nc3ccc4ccc(C)nc4c3)c(=O)[nH]2)c1,100
18,COc1ccc(-c2csc3ncnc(Cl)c23)cc1,96
